From PubChem BioAssay (NCATS)
Records with an inconclusive call do not appear. Calls of active or inactive are those of the source. Unless noted, the call rests on the fitted dose curve; in most records, active means well fitted curve in either direction with a large enough effect (not every such curve was filed as active); inconclusive means small, poorly fitted or top-dose-only effect, or another doubt; inactive means flat fitted curve, though single readings scatter.

Tests used:
[1] = molecular target: Lysosomal acid glucosylceramidase (Homo sapiens) (UniProt P04062); assay: Glucocerebrosidase-p2 (AID 348; in the data active means potency below about 10 µM; further: potency means the concentration at half of the fitted maximal effect); conditions: purified GBA, blue fluorogenic substrate, 40 min
Lysosomal acid glucosylceramidase (Homo sapiens), sequence (P04062 whole entry, looked up): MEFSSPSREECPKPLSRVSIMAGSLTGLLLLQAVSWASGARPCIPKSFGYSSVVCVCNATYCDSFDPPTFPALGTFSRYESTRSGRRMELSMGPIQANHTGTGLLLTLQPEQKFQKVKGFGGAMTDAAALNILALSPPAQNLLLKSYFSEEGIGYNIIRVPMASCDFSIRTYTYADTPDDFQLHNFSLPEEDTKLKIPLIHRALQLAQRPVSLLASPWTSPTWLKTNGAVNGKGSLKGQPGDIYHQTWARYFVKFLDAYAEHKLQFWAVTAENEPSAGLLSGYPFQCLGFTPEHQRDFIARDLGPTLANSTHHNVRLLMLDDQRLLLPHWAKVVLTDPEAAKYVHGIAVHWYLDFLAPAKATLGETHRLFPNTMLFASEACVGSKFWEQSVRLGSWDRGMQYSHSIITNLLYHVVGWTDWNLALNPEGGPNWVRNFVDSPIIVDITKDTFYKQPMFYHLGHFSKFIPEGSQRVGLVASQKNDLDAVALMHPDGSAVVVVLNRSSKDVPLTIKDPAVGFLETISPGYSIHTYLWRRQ
Method in brief: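 Compounds titrated from 0.6 nM upwards against 0.2 nM enzyme in pH 5.9 citric acid/KH2PO4, taurocholate, tween-20; blue fluorogenic substrate 80 uM, 40 min room temperature, stopped and read Ex 365/Em 440 for AC50.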

[2] = AP1 Signaling Pathway (AID 357); conditions: ME-180 AP-1-bla reporter, EGF-induced, beta-lactamase ratio, 5 h; at 7.69 µM (top of the series) unless noted;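 further: ME-180 reporter cells stimulated with EGF at its EC50 level; on the % scale 0 is the no-effect control and ±100 the full control effect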
Method in brief: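 Read-out was the 460nm/530nm emission ratio (excitation 405nm) after CCF4 loading for 2.5 hours at room temperature. Cells carried an AP-1-driven beta-lactamase reporter, were stimulated with EC50 EGF plus compound for 5 hours, and AC50 values came from titrations.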

[3] = NFAT Signaling Pathway (AID 444); conditions: Jurkat NFAT-bla M1, carbachol, beta-lactamase ratio, 5 h; at 7.69 µM (top of the series) unless noted;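 further: carbachol stimulus at about its EC50 of 1 µM final; on the % scale 0 is the no-effect control and ±100 the full control effect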
Method in brief: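 Read-out: CCF4 FRET ratio (460 nm/530 nm) after 1 h RT dye loading, used for %activity and AC50 from titration series. Cells: Jurkat NFAT-β-lactamase/M1 line, treated with compound plus 1 uM carbachol for 5 h, 37 °C.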

[4] = Stat Signaling Pathway (AID 446); conditions: ME-180 SIE beta-lactamase reporter, IL-6 stimulated, 5 h; at 7.69 µM (top of the series) unless noted;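 further: ME-180 cervical cancer cells given 40 pM IL-6 alongside compound; SIE-controlled beta-lactamase reporter measured as 460/530 nm FRET emission ratio; on the % scale 0 is the no-effect control and ±100 the full control effect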
Method in brief: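 IL-6/STAT signaling read in ME-180 cells via an SIE beta-lactamase reporter. Stimulus was 40 pM IL-6 (its AC50) for 5 hrs, so both activation and inhibition register.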

[5] = molecular target: Glucocorticoid receptor (Homo sapiens) (UniProt P04150); assay: GR-EFC Redistribution (AID 451; calls by dose curve; further: potency means the concentration at half of the fitted maximal effect); conditions: CHO-K1 GR-EFC translocation, beta-gal luminescence, 2 h
Glucocorticoid receptor (Homo sapiens), sequence (P04150 whole entry, looked up, the tested form may be a part): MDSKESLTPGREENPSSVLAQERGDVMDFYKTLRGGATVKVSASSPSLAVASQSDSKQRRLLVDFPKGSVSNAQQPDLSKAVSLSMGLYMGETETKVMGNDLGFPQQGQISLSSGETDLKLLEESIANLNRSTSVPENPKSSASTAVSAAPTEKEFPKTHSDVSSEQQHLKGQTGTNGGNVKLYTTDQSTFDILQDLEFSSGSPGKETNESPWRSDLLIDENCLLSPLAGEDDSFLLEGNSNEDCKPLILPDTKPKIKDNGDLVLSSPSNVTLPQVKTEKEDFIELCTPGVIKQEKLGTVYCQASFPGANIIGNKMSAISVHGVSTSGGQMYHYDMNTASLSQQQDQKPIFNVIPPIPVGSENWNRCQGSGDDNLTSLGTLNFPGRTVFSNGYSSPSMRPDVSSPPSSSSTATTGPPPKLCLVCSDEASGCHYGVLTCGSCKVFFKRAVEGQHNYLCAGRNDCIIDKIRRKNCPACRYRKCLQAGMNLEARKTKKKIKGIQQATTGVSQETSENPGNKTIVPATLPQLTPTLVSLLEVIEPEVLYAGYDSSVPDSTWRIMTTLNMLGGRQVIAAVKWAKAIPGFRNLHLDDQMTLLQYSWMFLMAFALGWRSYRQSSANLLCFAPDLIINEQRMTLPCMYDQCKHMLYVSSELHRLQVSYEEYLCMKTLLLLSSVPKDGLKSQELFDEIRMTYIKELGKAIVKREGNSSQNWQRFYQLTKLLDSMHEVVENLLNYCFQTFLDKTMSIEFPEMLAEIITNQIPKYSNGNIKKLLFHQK
Method in brief: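 Translocation of GR-ED fusion to nuclear EA restores b-gal, read by luminescence after 1 h room-temperature detection. Engineered CHO-K1 biosensor cells, 1,000/well, exposed 2 h at 37 C to titrations up to 46 uM final.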

[6] = molecular target: Mitogen-activated protein kinase 10 (Mus musculus) (UniProt Q61831); assay: JNK3 AlphaScreen Assay (AID 530); conditions: JNK3 lysate, c-Jun phosphorylation; series mostly up to 57.1 µM;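 further: kinase came from lysate of stimulated human HepG2 cells; signal reports phosphorylation of biotinylated GST-cJun 1-79 at Ser73 with 10 µM ATP; on the % scale 0 is the no-effect control and ±100 the full control effect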
Method in brief: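 Compound titrations were preincubated 15 minutes at room temperature with substrate, antibody and pre-activated JNK3-containing HepG2 lysate. Reactions were started with 10 uM ATP and stopped with EDTA-containing bead buffer for AlphaScreen detection.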

[7] = molecular target: 3',5'-cyclic-AMP phosphodiesterase 4B (Homo sapiens) (UniProt Q07343); assay: qHTS Assay for Inhibitors of PDE-IV (AID 607; active means well fitted activation curve with a large enough effect in the main read-out, with a control signal flat, not every such curve was filed as active; further: % of control where 0% means no effect); conditions: HEK293 ACTOne CNG channel cells, membrane potential fluorescence; series mostly up to 22.9 µM
3',5'-cyclic-AMP phosphodiesterase 4B (Homo sapiens), sequence (Q07343 whole entry, looked up): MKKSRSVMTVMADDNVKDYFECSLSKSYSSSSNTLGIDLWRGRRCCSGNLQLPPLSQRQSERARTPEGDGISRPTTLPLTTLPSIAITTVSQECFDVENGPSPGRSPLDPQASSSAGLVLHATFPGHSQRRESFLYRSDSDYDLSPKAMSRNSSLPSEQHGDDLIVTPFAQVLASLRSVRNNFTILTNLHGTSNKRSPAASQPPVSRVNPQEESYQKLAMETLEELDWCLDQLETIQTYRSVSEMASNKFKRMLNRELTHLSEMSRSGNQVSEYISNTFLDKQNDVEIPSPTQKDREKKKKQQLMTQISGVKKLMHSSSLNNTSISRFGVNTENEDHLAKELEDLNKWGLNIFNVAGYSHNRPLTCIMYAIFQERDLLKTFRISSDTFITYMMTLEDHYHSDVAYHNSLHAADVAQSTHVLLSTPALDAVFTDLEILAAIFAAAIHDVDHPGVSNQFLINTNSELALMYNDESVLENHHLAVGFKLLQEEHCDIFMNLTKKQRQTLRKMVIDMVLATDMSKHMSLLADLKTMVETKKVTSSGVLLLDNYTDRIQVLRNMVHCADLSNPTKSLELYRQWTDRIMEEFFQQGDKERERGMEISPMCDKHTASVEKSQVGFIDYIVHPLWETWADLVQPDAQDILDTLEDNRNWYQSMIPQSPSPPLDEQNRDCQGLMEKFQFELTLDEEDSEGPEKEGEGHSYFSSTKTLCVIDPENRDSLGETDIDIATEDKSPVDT
Method in brief: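 Live HEK293 cells with a modified cyclic nucleotide-gated (CNG) channel report intracellular cAMP via membrane-potential dye fluorescence (ex 535/em 590 nm). Endogenous PDE-IV was targeted. Compounds were tested at up to 22.9 uM final; RO 20-1724 100 uM served as control.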

[8] = qHTS Assay for Lipid Storage Modulators (AID 1519; calls by dose curve); conditions: Drosophila S3 cells, BODIPY lipid droplet/cell ratio, laser cytometry, cells loaded with oleic acid; for activity change, negative = inhibition: at 57.5 µM (top of the series)
Method in brief: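 Cells seeded at 5,000 per well were treated with compounds over a concentration series and loaded with oleic acid (400 uM, as added). Lipid droplet fluorescence (488 nm excitation, 500-530 nm channel) was read by laser-scanning cytometry and normalized to 20 uM Triacsin C.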

[9] = Primary qHTS for small molecule stabilizers of the endoplasmic reticulum resident proteome: Secreted ER Calcium Modulated Protein (SERCaMP) assay (AID 1508630; active means well fitted curve in the direction sought with a large enough effect; an effect the other way counts as inactive or inconclusive; further: on the % scale 0 is the no-effect control and ±100 the full control effect); conditions: SH-SY5Y GLuc-SERCaMP (Gaussia luciferase released on ER calcium loss) secretion, thapsigargin, luminescence; series mostly up to 38.4 µM
Method in brief: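 GLuc-SERCaMP-expressing SH-SY5Y cells, pretreated 16 h with compound, are challenged with thapsigargin to empty ER calcium stores; after 4 h, coelenterazine is added directly to the medium and luminescence is imaged.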

[10] = molecular target: Cytochrome P450 3A4 (Homo sapiens) (UniProt P08684); assay: qHTS Assay for Inhibitors and Substrates of Cytochrome P450 3A4 (AID 884; active means well fitted curve in the direction sought with a large enough effect; an effect the other way counts as inactive or inconclusive; further: on the % scale 0 is the no-effect control and ±100 the full control effect; nearly all actives have a fitted effect of over 50% in size); conditions: recombinant CYP3A4, Luciferin-PPXE luminescence; series mostly up to 57.1 µM
Cytochrome P450 3A4 (Homo sapiens), sequence (P08684 whole entry, looked up): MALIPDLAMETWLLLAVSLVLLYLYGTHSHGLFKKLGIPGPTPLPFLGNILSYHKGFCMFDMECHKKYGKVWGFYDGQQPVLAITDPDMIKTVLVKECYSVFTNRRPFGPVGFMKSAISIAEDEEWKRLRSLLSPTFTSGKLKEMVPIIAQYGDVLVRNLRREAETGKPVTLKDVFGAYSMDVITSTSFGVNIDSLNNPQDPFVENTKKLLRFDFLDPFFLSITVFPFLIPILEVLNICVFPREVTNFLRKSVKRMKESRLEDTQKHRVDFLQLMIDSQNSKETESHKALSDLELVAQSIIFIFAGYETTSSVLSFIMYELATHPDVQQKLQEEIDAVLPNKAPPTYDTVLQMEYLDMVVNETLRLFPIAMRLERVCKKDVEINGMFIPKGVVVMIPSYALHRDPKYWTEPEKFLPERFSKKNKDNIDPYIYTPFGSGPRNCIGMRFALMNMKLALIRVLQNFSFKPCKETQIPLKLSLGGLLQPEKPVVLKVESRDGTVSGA
Method in brief: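 20 nM human CYP3A4 with 25 uM Luciferin-PPXE (at KM) in 200 mM KPO4, preincubated 10 min with compound; NADPH regeneration started a 60 min RT reaction. Luciferin detected by luminescence, normalized to 57 uM ketoconazole as full inhibition.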

[11] = molecular target: Cytochrome P450 3A4 (Homo sapiens) (UniProt P08684); assay: qHTS Assay for Activators of Cytochrome P450 3A4 (AID 885; active means well fitted curve in the direction sought with a large enough effect; an effect the other way counts as inactive or inconclusive; further: nearly all actives have a fitted effect of over 65% in size; further: potency means the concentration at half of the fitted maximal effect); conditions: recombinant CYP3A4, Luciferin-PPXE luminescence, 60 min; series mostly up to 57.1 µM
Method in brief: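 Quantitative HTS format: compounds preincubated with 20nM human CYP3A4 and Luciferin-PPXE substrate at KM, reaction started by NADPH regeneration, stopped after 60 min, luciferase luminescence read 20 min later.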

[12] = qHTS Assay for Identification of Small Molecule Agonists for Hypoxia Response Element Signaling Pathway (AID 914; active means well fitted activation curve with a large enough effect in the signal ratio, with a control signal flat, not every such curve was filed as active; the % refers to the signal ratio; further: % of control where 0% means no effect); conditions: ME-180 (cervical carcinoma) HRE-bla reporter, beta-lactamase ratio, CoCl2, 17 h; activation: stronger effect = higher value
Method in brief: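 AC50 values come from titration-series %Activity, taken as the 460/530nm ratio of CCF4 fluorescence (excitation 405nm). CellSensor HRE-bla ME-180 cells were treated 17 hours at 37 C with compound plus an EC50 level of CoCl2.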

[13] = molecular target: Cytochrome P450 2D6 (Homo sapiens) (UniProt P10635); assay: qHTS Assay for Inhibitors and Substrates of Cytochrome P450 2D6 (AID 891; active means well fitted curve in the direction sought with a large enough effect; an effect the other way counts as inactive or inconclusive; further: potency means the concentration at half of the fitted maximal effect; nearly all actives have a fitted effect of over 60% in size); conditions: recombinant CYP2D6, luciferin-ME EGE luminescence; series mostly up to 57.1 µM
Cytochrome P450 2D6 (Homo sapiens), sequence (P10635 whole entry, looked up): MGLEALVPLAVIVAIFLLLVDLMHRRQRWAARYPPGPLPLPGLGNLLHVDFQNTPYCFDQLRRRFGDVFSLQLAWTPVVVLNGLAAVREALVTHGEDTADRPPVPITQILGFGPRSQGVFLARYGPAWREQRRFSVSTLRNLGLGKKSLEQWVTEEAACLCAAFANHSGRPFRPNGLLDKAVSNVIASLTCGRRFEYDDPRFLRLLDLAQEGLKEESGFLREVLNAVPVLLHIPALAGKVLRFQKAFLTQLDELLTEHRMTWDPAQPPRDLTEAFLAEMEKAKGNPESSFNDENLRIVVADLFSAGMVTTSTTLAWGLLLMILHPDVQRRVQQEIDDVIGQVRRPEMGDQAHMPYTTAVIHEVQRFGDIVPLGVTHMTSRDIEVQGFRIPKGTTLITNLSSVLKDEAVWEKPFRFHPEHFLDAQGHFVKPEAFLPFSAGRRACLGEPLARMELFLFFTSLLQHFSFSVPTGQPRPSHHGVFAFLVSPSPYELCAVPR
Method in brief: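 Human CYP2D6 (5 nM) with 30 uM Luciferin-ME EGE (at Km) in 100 mM KPO4, compound preincubated 10 min, then NADPH regeneration system for 60 min at room temperature. Luciferin read by luminescence; normalized to 1.43 uM quinidine.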

[14] = measured here: cell count channel max response
[15] = measured here: lipid channel max response

O=C(c1csnn1)N1CCC2(CCCN(c3cccc(-c4ccccc4)c3)C2)CC1
-3.2%: max response [8, 15]
9.62%: max response [8, 14]
inactive: Potency [1] > 11.4 µM | activity change, negative = inhibition [2] -12.3% | activity change, negative = inhibition [3] -13.8% | activity, negative = inhibition [4] -5.72% | Potency [5] > 46 µM | Potency [6] | Potency [7] | activity change, negative = inhibition [8] -16.4% | outcome [9]

N#Cc1cccc(NC(=O)N2CC3(CCN(C(=O)c4cccc(F)c4)CC3)C2)c1
25.1%: max response [8, 15]
active: Potency [11] 10 µM
17%: max response [8, 14]
inactive: Potency [1] > 11.4 µM | activity change, negative = inhibition [2] -1.48% | activity change, negative = inhibition [3] 8.8% | activity, negative = inhibition [4] -8.78% | Potency [5] > 46 µM | Potency [6] | Potency [7] | Potency [10] | activity change, negative = inhibition [8] 4.13% | outcome [9]

COCC(=O)N1CCC2(CCCN(c3ccc(-c4ccccc4)cc3)C2)CC1
14.9%: max response [8, 15]
inactive: Potency [1] > 11.4 µM | activity change, negative = inhibition [2] -7.31% | activity change, negative = inhibition [3] 3.92% | activity, negative = inhibition [4] -7.13% | Potency [5] > 46 µM | Potency [6] | Potency [7] | activity change, negative = inhibition [8] -5.34% | outcome [9]
18.5%: max response [8, 14]

COc1ccc(NC(=O)N2CC[C@@]3(CCCN(S(C)(=O)=O)C3)C2)cc1
15.1%: max response [8, 15]
8.24%: max response [8, 14]
inactive: Potency [1] > 11.4 µM | activity change, negative = inhibition [2] -12.7% | activity change, negative = inhibition [3] 4.27% | activity, negative = inhibition [4] -1.03% | Potency [5] > 46 µM | Potency [6] | Potency [7] | Potency [11] | activity change, negative = inhibition [8] 4.71% | outcome [9]

COc1ccc(NC(=O)N2CCCC3(CCN(C(C)=O)CC3)C2)cc1
10.9%: max response [8, 14]
18.6%: max response [8, 15]
inactive: Potency [1] > 11.4 µM | activity change, negative = inhibition [2] -2.44% | activity change, negative = inhibition [3] 11.5% | activity, negative = inhibition [4] -0.377% | Potency [5] > 46 µM | Potency [6] | activation [12] -9.1% | activity change, negative = inhibition [8] 5.88% | outcome [9]

CS(=O)(=O)N1CCC2(CC1)CN(C(=O)Nc1cccc(F)c1)C2
15.2%: max response [8, 14]
inactive: Potency [1] > 11.4 µM | activity change, negative = inhibition [2] 0.393% | activity change, negative = inhibition [3] 3.65% | activity, negative = inhibition [4] 13.3% | Potency [5] > 46 µM | Potency [6] | Potency [7] | activity change, negative = inhibition [8] 5.56% | outcome [9]
24.9%: max response [8, 15]

COc1ccc(C(=O)N2CCC3(CC2)CCN(c2ccccc2)CC3)cc1
9.05%: max response [8, 14]
inactive: Potency [1] > 11.4 µM | activity change, negative = inhibition [2] -11.8% | activity change, negative = inhibition [3] 1.53% | activity, negative = inhibition [4] -8.92% | Potency [5] > 46 µM | Potency [6] | Potency [7] | Potency [10] | activation [12] -13.6% | activity change, negative = inhibition [8] 4.37% | outcome [9]
17.4%: max response [8, 15]

CS(=O)(=O)N1CCC2(CC1)CN(c1ccccn1)C2
7.05%: max response [8, 14]
10.2%: max response [8, 15]
inactive: Potency [1] > 11.4 µM | activity change, negative = inhibition [2] 2.96% | activity change, negative = inhibition [3] -0.983% | activity, negative = inhibition [4] 5.22% | Potency [5] > 46 µM | Potency [6] | Potency [7] | activity change, negative = inhibition [8] 2.99% | outcome [9]

O=C(c1cccc(F)c1)N1CCC[C@@]2(CCN(Cc3ccccc3)C2)C1
11.6%: max response [8, 14]
inactive: Potency [1] > 11.4 µM | activity change, negative = inhibition [2] -3.14% | activity change, negative = inhibition [3] -11.7% | activity, negative = inhibition [4] 9.35% | Potency [5] > 46 µM | Potency [6] | Potency [7] | activity change, negative = inhibition [8] -0.915% | outcome [9]
12%: max response [8, 15]

O=S(=O)(c1ccccc1)N1CCC2(CCN(c3ccc(-c4ccccc4)cc3)CC2)CC1
18.6%: max response [8, 14]
22.9%: max response [8, 15]
inactive: Potency [1] > 11.4 µM | activity change, negative = inhibition [2] 1.76% | activity change, negative = inhibition [3] 11.9% | activity, negative = inhibition [4] -10.3% | Potency [5] > 46 µM | Potency [6] | Potency [7] | Potency [11] | activity change, negative = inhibition [8] 5.32% | outcome [9]

N#Cc1ccc(CN2CC[C@@]3(CCCN(C(=O)c4cnccn4)C3)C2)cc1
18.2%: max response [8, 15]
inactive: Potency [1] > 11.4 µM | activity change, negative = inhibition [2] -8.73% | activity change, negative = inhibition [3] 1.72% | activity, negative = inhibition [4] 4.34% | Potency [5] > 46 µM | Potency [6] | Potency [7] | activity change, negative = inhibition [8] 2.06% | outcome [9]
12.2%: max response [8, 14]

O=S(=O)(c1ccccc1)N1CCC[C@@]2(CCN(c3ncccn3)C2)C1
inactive: Potency [1] > 11.4 µM | activity change, negative = inhibition [2] -0.184% | activity change, negative = inhibition [3] 27.1% | activity, negative = inhibition [4] -4.75% | Potency [5] > 46 µM | Potency [6] | Potency [7] | activity change, negative = inhibition [8] 4.79% | outcome [9]
13%: max response [8, 15]
6.87%: max response [8, 14]

COc1ccc(NC(=O)N2CC[C@@]3(CCCN(C(=O)c4ccncc4)C3)C2)cc1
0.213%: max response [8, 14]
inactive: Potency [1] > 11.4 µM | activity change, negative = inhibition [2] -25.1% | activity change, negative = inhibition [3] 16.8% | activity, negative = inhibition [4] 5.11% | Potency [5] > 46 µM | Potency [6] | Potency [7] | activity change, negative = inhibition [8] 2.47% | outcome [9]
7.4%: max response [8, 15]

CC(C)NC(=O)N1CC2(CCN(C(=O)c3cc(C(F)(F)F)cc(C(F)(F)F)c3)CC2)C1
11%: max response [8, 14]
13.7%: max response [8, 15]
inactive: Potency [1] > 11.4 µM | activity change, negative = inhibition [2] -16.3% | activity change, negative = inhibition [3] 6.43% | activity, negative = inhibition [4] -11.9% | Potency [5] > 46 µM | Potency [6] | Potency [7] | activity change, negative = inhibition [8] 0.828% | outcome [9]
active: Potency [13] 0.251 µM
